Data published in publication PMC7862700, “An all-to-all approach to the identification of sequence-specific readers for epigenetic DNA modifications on cytosine”.

Assays:
Test in all cases: DAPPL (digital affinity profiling via proximity ligation, sequencing); 10 mM Tris-HCl pH 7.5, 50 mM NaCl, 1 mM DTT, 4% glycerol, room temperature, 30 min; GST-TFs on glutathione beads, 16-mer random dsDNA library, 0.1% formaldehyde crosslink after washing; high values mean tight binding
Settings in all cases: protein: recombinant; tags: N-terminal GST; dsDNA, one strand shown
[1] = biological target: T1, FLI1 (Homo sapiens, UniProt Q01543 1-452)
T1 sequence: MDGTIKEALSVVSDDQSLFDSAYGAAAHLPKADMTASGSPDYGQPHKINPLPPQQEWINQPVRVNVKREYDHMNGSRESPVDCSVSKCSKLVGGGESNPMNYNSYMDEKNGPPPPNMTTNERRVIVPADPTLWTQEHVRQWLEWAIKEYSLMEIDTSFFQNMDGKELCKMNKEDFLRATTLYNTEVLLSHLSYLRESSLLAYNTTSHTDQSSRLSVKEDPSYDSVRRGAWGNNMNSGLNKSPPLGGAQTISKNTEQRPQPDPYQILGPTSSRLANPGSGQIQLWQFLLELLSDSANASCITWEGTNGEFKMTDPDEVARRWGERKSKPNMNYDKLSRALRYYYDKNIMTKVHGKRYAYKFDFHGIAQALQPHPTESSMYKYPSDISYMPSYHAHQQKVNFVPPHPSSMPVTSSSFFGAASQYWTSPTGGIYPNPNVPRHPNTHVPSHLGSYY
Method in brief: (§1)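 Pools were built from human transcription factors expressed in yeast as GST fusions, captured on glutathione beads and DNA-barcoded, along with a tag-only sample. Incubation with 200 nmole of a 16-mer random double-stranded DNA library lasted 30 min at room temperature in Tris/NaCl/DTT/glycerol buffer, and was followed by washing, 0.1% formaldehyde crosslinking, proximity ligation, PCR amplification and Illumina NextSeq500 sequencing. Binding signal is the quotient of each hexamer's read frequency for a factor and its frequency for the tag-only sample.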

[2] = biological target: T2, GABPA (Homo sapiens, UniProt Q06546 1-454)
T2 sequence: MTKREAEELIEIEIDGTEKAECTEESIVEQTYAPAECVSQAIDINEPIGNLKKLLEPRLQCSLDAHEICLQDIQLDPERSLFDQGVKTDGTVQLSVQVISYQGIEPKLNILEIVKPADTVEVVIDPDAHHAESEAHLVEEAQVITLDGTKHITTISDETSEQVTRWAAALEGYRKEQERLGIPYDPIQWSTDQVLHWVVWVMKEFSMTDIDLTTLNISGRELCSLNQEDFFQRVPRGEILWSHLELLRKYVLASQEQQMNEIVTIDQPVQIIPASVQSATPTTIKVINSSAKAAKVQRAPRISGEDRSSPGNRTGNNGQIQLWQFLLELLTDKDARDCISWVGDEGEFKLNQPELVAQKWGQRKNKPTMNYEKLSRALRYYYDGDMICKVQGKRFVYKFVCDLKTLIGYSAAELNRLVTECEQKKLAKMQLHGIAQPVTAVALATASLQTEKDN
Method in brief: as §1

[3] = biological target: T3, ERG (Homo sapiens, UniProt P11308 1-479)
T3 sequence: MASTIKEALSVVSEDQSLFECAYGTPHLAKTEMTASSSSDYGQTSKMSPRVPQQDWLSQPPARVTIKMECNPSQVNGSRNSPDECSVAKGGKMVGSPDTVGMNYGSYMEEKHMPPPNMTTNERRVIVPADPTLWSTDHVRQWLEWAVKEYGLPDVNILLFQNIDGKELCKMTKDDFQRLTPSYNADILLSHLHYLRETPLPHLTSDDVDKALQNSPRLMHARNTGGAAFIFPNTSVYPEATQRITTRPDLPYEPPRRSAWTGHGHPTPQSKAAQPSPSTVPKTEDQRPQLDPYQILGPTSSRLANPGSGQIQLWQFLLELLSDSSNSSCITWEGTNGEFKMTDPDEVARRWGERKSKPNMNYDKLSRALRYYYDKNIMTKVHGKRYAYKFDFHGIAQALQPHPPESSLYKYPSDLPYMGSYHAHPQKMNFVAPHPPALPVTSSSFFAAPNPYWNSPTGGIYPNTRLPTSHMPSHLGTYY
Method in brief: as §1

[4] = biological target: ELF1 (Homo sapiens, UniProt P32519 1-619)
Method in brief: as §1

[5] = biological target: T4, EHF (Homo sapiens, UniProt Q9NZC4 1-300)
T4 sequence: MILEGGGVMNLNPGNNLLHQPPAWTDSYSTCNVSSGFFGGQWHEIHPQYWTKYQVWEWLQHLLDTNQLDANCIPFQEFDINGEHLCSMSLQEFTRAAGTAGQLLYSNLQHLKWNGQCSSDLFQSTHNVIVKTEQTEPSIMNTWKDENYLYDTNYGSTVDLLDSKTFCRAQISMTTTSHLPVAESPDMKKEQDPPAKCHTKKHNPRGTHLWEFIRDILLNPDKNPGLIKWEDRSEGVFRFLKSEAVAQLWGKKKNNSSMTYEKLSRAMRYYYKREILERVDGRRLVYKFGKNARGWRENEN
Method in brief: as §1

[6] = biological target: SPI1 (Homo sapiens, UniProt P17947 1-270)
Method in brief: as §1

[7] = biological target: SPIB (Homo sapiens, UniProt Q01892 1-262)
Method in brief: as §1

[8] = biological target: T5, FEV (Homo sapiens, UniProt Q99581 1-238)
T5 sequence: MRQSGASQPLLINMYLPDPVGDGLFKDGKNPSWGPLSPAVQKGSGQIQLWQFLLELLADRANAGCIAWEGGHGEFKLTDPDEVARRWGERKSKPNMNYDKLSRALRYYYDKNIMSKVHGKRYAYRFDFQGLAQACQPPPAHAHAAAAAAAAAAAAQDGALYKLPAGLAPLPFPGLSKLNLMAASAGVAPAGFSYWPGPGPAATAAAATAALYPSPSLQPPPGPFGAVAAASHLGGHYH
Method in brief: as §1

[9] = biological target: ETV5 (Homo sapiens, UniProt P41161 1-510)
Method in brief: as §1

[10] = biological target: ELF4 (Homo sapiens, UniProt Q99607 1-663)
Method in brief: as §1

[11] = biological target: T6, ETV2 (Homo sapiens, UniProt O00321 1-342)
T6 sequence: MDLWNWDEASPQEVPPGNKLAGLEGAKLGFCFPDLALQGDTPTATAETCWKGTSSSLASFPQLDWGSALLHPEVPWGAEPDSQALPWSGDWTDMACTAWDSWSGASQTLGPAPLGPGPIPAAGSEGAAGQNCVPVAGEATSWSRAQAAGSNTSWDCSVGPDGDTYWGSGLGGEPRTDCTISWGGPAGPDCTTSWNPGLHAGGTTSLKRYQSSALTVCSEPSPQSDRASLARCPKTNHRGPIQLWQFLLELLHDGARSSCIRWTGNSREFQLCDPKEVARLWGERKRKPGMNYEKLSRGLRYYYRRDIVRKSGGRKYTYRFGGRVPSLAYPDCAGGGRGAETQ
Method in brief: as §1

[12] = biological target: T7, ELF3 (Homo sapiens, UniProt P78545 1-371)
T7 sequence: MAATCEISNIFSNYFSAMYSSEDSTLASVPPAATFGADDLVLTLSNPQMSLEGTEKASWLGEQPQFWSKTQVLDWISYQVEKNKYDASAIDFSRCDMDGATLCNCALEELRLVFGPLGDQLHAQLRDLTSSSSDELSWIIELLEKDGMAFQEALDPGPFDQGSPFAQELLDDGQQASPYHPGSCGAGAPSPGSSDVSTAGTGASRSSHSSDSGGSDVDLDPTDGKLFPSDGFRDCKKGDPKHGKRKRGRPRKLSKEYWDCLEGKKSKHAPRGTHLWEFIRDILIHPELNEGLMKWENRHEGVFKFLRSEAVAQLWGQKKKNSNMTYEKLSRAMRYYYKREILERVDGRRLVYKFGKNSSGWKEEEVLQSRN
Method in brief: as §1

[13] = biological target: ETV1 (Homo sapiens, UniProt P50549 1-477)
Method in brief: as §1

[14] = biological target: T8, ERF (Homo sapiens, UniProt P50548 1-548)
T8 sequence: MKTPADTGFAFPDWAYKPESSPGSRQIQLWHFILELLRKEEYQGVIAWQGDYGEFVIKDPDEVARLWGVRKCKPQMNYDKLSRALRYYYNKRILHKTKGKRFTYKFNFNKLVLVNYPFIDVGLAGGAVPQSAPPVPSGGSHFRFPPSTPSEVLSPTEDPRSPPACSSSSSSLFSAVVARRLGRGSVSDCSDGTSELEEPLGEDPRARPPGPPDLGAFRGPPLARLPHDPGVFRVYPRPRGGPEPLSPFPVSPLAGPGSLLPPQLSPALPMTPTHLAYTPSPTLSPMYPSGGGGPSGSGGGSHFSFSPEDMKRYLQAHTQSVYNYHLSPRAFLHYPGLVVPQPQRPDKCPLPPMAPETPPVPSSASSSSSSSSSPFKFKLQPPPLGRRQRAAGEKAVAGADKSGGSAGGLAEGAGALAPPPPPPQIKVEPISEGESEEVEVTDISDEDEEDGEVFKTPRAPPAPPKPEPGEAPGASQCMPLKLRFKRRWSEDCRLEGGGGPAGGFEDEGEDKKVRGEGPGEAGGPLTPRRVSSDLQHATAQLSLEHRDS
Method in brief: as §1

[15] = biological target: T9, ETV3L (Homo sapiens, UniProt Q6ZN32 1-361)
T9 sequence: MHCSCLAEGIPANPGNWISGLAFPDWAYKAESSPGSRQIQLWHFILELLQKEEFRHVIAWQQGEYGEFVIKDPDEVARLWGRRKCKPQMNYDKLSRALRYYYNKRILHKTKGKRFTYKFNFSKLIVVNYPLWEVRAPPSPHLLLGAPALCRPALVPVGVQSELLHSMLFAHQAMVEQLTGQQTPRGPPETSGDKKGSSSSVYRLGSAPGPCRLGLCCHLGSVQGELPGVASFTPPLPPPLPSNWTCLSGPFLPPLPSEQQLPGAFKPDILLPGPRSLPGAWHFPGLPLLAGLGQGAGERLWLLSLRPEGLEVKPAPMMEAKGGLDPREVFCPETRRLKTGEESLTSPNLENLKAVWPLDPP
Method in brief: as §1

[16] = biological target: T10, ETS2 (Homo sapiens, UniProt P15036 1-469)
T10 sequence: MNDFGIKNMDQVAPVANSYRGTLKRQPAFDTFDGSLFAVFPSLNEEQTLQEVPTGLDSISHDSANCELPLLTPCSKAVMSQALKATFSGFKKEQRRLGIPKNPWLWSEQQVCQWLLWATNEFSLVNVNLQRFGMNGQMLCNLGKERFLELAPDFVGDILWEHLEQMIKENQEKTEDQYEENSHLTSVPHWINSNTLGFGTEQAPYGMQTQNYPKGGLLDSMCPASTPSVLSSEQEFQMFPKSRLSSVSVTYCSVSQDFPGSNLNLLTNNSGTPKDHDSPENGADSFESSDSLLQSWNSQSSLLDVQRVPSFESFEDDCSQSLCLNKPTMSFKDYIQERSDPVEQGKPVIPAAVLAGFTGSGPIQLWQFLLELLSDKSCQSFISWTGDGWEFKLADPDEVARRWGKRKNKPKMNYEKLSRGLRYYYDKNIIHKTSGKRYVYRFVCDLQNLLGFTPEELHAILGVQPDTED
Method in brief: as §1

[17] = biological target: T11, ETV7 (Homo sapiens, UniProt Q9Y603 1-341)
T11 sequence: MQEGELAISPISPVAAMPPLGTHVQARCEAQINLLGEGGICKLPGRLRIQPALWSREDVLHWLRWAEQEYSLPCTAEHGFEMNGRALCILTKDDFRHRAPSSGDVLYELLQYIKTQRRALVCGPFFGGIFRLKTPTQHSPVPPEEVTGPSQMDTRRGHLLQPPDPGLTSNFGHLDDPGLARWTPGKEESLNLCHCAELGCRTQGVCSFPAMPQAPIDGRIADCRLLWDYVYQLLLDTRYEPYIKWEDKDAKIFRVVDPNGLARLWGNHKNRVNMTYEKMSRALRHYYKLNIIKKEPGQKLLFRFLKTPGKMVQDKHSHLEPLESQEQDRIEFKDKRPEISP
Method in brief: as §1

[18] = biological target: T12, ETV3 (Homo sapiens, UniProt P41162-2 1-143)
T12 sequence: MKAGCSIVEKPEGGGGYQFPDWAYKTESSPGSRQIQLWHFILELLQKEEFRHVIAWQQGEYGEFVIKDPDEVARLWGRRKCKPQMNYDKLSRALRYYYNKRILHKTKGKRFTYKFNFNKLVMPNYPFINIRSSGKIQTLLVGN
Method in brief: as §1

[19] = biological target: ETV6 (Homo sapiens, UniProt P41212 1-452)
Method in brief: as §1

ETV1, sequence (P50549 whole entry): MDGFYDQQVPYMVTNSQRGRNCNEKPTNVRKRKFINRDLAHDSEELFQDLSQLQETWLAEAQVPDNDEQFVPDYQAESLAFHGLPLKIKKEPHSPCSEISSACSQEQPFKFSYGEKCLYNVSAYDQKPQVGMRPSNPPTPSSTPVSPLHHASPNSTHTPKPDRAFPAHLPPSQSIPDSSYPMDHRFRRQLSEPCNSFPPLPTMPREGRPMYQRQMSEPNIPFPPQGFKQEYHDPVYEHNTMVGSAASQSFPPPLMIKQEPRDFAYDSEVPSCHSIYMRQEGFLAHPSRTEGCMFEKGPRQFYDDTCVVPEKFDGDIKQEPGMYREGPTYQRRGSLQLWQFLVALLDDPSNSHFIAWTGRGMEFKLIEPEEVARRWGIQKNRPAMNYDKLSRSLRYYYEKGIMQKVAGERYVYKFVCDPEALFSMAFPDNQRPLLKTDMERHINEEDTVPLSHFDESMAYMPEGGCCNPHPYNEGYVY
ELF1, sequence (P32519 whole entry): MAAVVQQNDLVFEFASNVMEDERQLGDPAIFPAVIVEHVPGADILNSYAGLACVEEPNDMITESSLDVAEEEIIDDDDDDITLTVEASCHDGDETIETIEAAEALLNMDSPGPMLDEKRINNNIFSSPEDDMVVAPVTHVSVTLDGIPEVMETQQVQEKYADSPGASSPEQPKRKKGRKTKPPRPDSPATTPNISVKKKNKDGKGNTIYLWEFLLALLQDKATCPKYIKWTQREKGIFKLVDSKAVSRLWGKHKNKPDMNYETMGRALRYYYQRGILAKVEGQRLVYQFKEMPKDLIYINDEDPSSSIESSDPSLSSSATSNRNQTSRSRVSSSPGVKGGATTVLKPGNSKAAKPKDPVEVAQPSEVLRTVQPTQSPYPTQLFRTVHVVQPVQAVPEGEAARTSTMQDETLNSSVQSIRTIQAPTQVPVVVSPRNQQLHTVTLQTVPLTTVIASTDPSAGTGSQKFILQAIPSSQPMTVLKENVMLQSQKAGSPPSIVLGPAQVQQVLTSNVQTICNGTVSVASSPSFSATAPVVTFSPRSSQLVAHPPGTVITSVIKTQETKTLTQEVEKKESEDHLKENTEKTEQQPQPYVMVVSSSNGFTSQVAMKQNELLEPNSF
ETV6, sequence (P41212 whole entry): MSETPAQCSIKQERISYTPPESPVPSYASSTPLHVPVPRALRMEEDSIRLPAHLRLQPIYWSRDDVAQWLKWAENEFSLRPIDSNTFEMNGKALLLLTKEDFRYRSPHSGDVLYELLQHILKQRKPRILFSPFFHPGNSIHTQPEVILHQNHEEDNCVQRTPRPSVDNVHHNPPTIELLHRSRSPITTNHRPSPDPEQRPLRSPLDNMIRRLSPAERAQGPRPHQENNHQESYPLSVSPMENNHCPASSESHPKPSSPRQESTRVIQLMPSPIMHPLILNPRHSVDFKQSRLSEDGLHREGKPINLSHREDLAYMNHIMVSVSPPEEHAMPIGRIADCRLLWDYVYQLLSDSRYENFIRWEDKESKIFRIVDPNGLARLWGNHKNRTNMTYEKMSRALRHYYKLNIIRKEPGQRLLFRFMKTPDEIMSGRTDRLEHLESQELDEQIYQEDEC
ETV5, sequence (P41161 whole entry): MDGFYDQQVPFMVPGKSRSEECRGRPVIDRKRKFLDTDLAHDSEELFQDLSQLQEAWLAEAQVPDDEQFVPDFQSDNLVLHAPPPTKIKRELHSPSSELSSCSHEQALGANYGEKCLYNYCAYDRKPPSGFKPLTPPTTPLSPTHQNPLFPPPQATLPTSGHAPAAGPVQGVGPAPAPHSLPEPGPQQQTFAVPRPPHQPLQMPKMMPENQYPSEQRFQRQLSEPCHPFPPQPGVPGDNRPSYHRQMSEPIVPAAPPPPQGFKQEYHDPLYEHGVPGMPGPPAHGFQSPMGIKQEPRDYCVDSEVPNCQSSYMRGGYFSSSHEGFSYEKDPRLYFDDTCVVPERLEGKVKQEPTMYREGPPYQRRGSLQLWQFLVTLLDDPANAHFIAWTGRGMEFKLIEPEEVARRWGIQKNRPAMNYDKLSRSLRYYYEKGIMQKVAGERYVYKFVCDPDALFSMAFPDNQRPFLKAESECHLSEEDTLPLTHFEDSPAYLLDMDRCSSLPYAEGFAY
SPIB, sequence (Q01892 whole entry): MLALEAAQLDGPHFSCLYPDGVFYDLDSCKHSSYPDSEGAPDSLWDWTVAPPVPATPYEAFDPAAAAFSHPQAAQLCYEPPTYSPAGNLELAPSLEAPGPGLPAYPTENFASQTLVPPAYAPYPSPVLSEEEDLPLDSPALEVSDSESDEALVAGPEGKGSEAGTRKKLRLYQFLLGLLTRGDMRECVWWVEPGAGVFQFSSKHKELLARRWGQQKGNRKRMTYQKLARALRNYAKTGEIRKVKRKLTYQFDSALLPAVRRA
ELF4, sequence (Q99607 whole entry): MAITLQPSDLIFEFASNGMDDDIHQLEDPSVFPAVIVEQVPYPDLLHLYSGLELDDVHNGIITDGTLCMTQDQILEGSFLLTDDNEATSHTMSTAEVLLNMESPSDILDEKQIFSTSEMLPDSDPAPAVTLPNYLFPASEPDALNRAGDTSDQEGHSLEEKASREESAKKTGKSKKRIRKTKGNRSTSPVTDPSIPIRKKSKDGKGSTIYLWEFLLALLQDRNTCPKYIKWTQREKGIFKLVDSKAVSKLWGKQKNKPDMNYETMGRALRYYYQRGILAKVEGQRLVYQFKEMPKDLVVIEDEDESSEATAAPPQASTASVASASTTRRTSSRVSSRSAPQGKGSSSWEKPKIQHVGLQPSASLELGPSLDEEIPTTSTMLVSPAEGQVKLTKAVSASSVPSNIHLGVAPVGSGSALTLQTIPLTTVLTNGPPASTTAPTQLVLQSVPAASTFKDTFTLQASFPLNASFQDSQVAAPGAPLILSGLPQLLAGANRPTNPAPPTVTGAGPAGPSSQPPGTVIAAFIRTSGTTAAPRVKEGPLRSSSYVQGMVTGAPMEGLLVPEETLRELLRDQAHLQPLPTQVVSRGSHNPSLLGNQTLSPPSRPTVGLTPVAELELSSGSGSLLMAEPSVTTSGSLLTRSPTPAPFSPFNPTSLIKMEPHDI

With GCTTGT the binding signal [1] was 1.22 fold enrichment (6-mer frequency, TF over GST control), the binding signal [2] was 1.08 fold enrichment (6-mer frequency, TF over GST control) and the binding signal [3] was 1.05 fold enrichment (6-mer frequency, TF over GST control). For the same sequence, the binding signal [4] was 1.11 fold enrichment (6-mer frequency, TF over GST control), the binding signal [5] was 1.13 fold enrichment (6-mer frequency, TF over GST control) and the binding signal [6] was 1.15 fold enrichment (6-mer frequency, TF over GST control). For the same sequence, the binding signal [7] was 1.13 fold enrichment (6-mer frequency, TF over GST control), the binding signal [8] was 1.02 fold enrichment (6-mer frequency, TF over GST control) and the binding signal [9] was 1.2 fold enrichment (6-mer frequency, TF over GST control). The binding signal [10] was 1.07 fold enrichment (6-mer frequency, TF over GST control), the binding signal [11] was 1.03 fold enrichment (6-mer frequency, TF over GST control) and the binding signal [12] was 1.09 fold enrichment (6-mer frequency, TF over GST control). The binding signal [13] was 1.13 fold enrichment (6-mer frequency, TF over GST control), the binding signal [14] was 1.18 fold enrichment (6-mer frequency, TF over GST control) and the binding signal [15] was 1.02 fold enrichment (6-mer frequency, TF over GST control). The binding signal [16] was 1.07 fold enrichment (6-mer frequency, TF over GST control), the binding signal [17] was 1.09 fold enrichment (6-mer frequency, TF over GST control) and the binding signal [18] was 1.11 fold enrichment (6-mer frequency, TF over GST control). The binding signal [19] was 1.02 fold enrichment (6-mer frequency, TF over GST control).
